Bioassay records deposited in PubChem BioAssay by National Center for Advancing Translational Sciences (NCATS).
ATXN2 expr inh: reduces ATXN2 reporter expression in HEK-293 cells; HEK-293 ATXN2-luciferase reporter, luminescence, 24 h; Potency, µM (titrated, usually from 57 µM), without a hit: top-dose activity change, negative = inhibition, hits mostly inhibitors; 0.72% of 360,000 active; AID 1745845; also: % is scaled to controls: 0 for no effect and ±100 for the full control effect; nearly all actives have a fitted effect of over 55% in size
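qHTS (up to 57 uM final) was run with 24 h compound exposure of reporter cells at 37 °C. Each well was multiplexed: SteadyGlo luminescence measured ATXN2-luciferase expression after a fluorogenic Gly-Phe-AFC viability readout (25 uM final).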
TGFb SMAD3 inh: blocks TGF-b signaling; 1.2% of 410,000 active; Potency, µM (top dose mostly 46.1 µM), inactives show at the highest dose activity, negative = inhibition, hits mostly inhibitors; AID 588855; HepG2 CAGA-GFP TGF-b/SMAD3 reporter, GFP fluorescence, 18 h; TGF-beta stimulated, 500 pg/mL final; also: % is scaled to controls: 0 for no effect and ±100 for the full control effect; nearly all actives have a fitted effect of over 65% in size
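Smad-responsive CAGA-GFP expression was quantified in HEPG2 cells exposed to compounds and 500 pg/mL final TGF-beta for 18 h at 37 degrees C; unstimulated wells defined full inhibition.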
RORg inh: ROR gamma (mouse) transcription inhibition; Drosophila S2 Gal4-RORgamma UAS-luciferase reporter, 20 h; Potency, µM (titrated, usually from 53.6 µM), for inactives: top-dose activity change, negative = inhibition, actives largely listed as inhibitors; AID 2551; 5.4% of 310,000 active; P51450; also: % is scaled to controls: 0 for no effect and ±100 for the full control effect; nearly all actives have a fitted effect of over 60% in size
Target sequence (P51450 whole entry, looked up, the tested form may be a part): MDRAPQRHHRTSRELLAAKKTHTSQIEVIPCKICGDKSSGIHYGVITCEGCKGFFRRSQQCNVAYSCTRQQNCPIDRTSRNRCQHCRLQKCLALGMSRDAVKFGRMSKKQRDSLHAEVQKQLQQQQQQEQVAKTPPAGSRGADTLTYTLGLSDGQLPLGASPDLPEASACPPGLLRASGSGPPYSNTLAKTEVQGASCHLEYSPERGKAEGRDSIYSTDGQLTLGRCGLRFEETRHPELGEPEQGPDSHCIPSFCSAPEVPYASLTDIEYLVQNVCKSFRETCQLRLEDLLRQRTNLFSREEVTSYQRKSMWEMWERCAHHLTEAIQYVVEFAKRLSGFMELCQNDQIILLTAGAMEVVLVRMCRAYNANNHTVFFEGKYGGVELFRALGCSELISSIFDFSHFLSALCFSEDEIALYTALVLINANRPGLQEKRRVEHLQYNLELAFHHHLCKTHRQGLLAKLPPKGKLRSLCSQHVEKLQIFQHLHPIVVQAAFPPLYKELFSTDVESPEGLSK
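Compounds are pin-transferred onto Drosophila Schneider cells expressing a copper-inducible Gal4–ROR gamma transactivation domain fusion. After 1 hr, copper sulfate is added to 700 uM final; luciferase is read 20 hr later.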
ATXN viability: cell viability loss in ATXN counter-screen | S2 cells (HEK-293 line with an ATXN2-luciferase reporter) viability, CellTiter-Fluor protease fluorescence, 24 h | Potency, µM (top dose mostly 56.7 µM), most hits filed as cytotoxic | 0.49% of 400,000 active; also: nearly all actives have a fitted effect of over 40% in size
HepG2 viability: counter-screen for TGF-b inhibitors: cytotoxicity in HepG2 cells; HepG2 CAGA-GFP viability, ATP luminescence, 18 h; AID 588856; 0.76% of 410,000 active; Potency, µM (series often up to 46.1 µM), for inactives: top-dose activity change, negative = cytotoxicity, usual class: cytotoxic
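CellTiter-Glo luminescence gave cytotoxicity after 18 hours at 37 degrees C. The cells were HepG2 CAGA-GFP in 1% FBS DMEM, stimulated with 500 pg/mL TGF-beta after compound addition. %Activity was normalised to no-cell wells (complete cell-killing) and DMSO (no toxicity), and curves were fitted and classified.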
VP16 counter: counter-screen for ROR gamma inhibitors: Gal4-VP16 reporter. Drosophila S2 Gal4-VP16 UAS-luciferase, luminescence, 20 h. AID 2546. Potency, µM (top dose mostly 53.6 µM), inactives show top-dose activity, negative = inhibition, actives largely listed as inhibitors. 3.5% of 310,000 active;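 also: Gal4-VP16 expression switched on by copper sulfate through the metallothionein promoter; % is scaled to controls: 0 for no effect and ±100 for the full control effect; nearly all actives have a fitted effect of over 50% in size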
An asterisk follows results filed as active; i = inactive; u = inconclusive; x = no result shown; ! = not active in a repeat; [ ] = remark or other dose. Compounds with a hit are over-represented: about 6.1% of the library has one in this group of screens. Calls follow the shape of the dose curve; as a rule, active = well fitted curve in the direction sought with a large enough effect; inconclusive = small, poorly fitted or top-dose-only effect, or another doubt; inactive = no such curve, though single readings can be large; an effect the other way counts as inactive or inconclusive. Potency is read from the fitted curve at half-maximal effect.

SMILES	ATXN2 expr inh	TGFb SMAD3 inh	RORg inh	ATXN viability	HepG2 viability	VP16 counter
O=C(CCCCCn1c(=S)[nH]c2cc3c(cc2c1=O)OCO3)N1CCN(c2ccccc2)CC1	4.3%	3.4%	u	i	-0.2%	-6.9%
Cc1[nH]nc(-c2ccc(O)c(C)c2O)c1-c1cnn(-c2ccccc2)c1	u	7.08µM*	-21.9%	u	-10.2%	-1.8%
CCOC(=O)c1noc2nc(C)n(CC(=O)NC(C)CC)c(=O)c12 (configuration not stated)	-10.5%	3.4%	x	i	1.9%	x
Cc1ccc(S(=O)(=O)NCC(=O)N(CCc2ccccc2)CC(=O)NCc2ccco2)cc1	5.2%	-3.2%	4.4%[10 µM]	i	11.8%	2.6%
Cc1ccc(C(=O)CC(=O)COc2ccc(Cl)cc2C)cc1	33.5%	u	10µM*	i	-30.5%	4.47µM*
Cc1ccc(Nc2nc(N)nc(CN3CCN(Cc4ccc5c(c4)OCO5)CC3)n2)cc1Cl	-34.6%	-23.6%	-32.7%	i	11.2µM*	-13.2%
Cc1ccc(Cl)cc1N1CCN(C(=O)Cc2csc(Nc3nc(=S)[nH]c4ccccc34)n2)CC1	2.0%	6.8%	0.631µM*	x	-8.9%	3.55µM*
O=C(Cc1cccc2ccccc12)NCC(=O)N1CCN(CC(=O)Nc2ccc(F)cc2)CC1	x	-10.9%	x	i	-19.6%	x
O=C(Nc1ccccc1C(=O)N/N=C/c1ccc(F)cc1)c1ccccc1Br	1.7%	-8.4%	10µM*	i	-31.0%	u
CCOC(=O)c1c(NC(=O)COc2cccc(C(F)(F)F)c2)sc2c1CCC(C)C2 (configuration not stated)	6.9%	2.1%	x	u	0.6%	x
N#Cc1ccccc1NC(=O)CNc1ccc(Cl)c(C(F)(F)F)c1	0.9%	0.6%	u	i	6.1%	11.2µM*
CCCNC(=O)NC1CCCCCCC1	-16.8%	-18.9%	25.2%	u	-15.3%	-15.3%
COc1cccc(N2CCN(c3ncnc4c3[nH]c3ccc(F)cc34)CC2C)c1 (configuration not stated)	3.55µM*	u	u	10µM*	-69.9%	7.08µM*
NS(=O)(=O)c1ccc(CCNC(=O)c2cc(-c3ccc(Br)cc3)nc3ccccc23)cc1	x	u	3.55µM*	u	-82.7%	u
CCNS(=O)(=O)c1ccc(NC(=S)NCc2ccco2)cc1	2.5%	0.1%	15.0%	i	3.1%	-11.2%
FC(F)(F)c1ccccc1NC(=S)N/N=C1\CC2CC=CC12 (configuration not stated)	2.7%	0.0%	0.501µM*	i	-20.4%	14.1µM*
CCOC(=O)[C@@H]1[C@H]2COc3ccccc3[C@@H]2N2C(=O)N(c3ccc(C)cc3)C(=O)[C@@]12C	11.0%	1.4%	x	i	2.1%	x
COc1ccc(NS(=O)(=O)c2ccc(-n3cccn3)cc2)cc1OC	-20.4%	u	x	i	-21.8%	x
Cc1ccc(S(=O)(=O)NCCC2=CCCCC2)cc1C(N)=O	-20.8%	-5.1%	u	i	-11.9%	7.94µM*
O=C(CCN1CCOCC1)c1ccc(N2CCCCC2)cc1	u	14.1µM*	x	u	-98.8%	x
COc1ccc(/C=C/C(=O)NCC(=O)N/N=C/c2cc(Br)ccc2OCc2ccccc2)cc1	-33.2%	-5.6%	-15.6%	15.8µM*	-29.9%	-9.2%
Cc1cccc(/C(N)=N/OC(=O)c2cccc3ccccc23)c1	x	x	1.12µM*	x	x	5.62µM*
CC[C@H]1OC(=O)C[C@@H](O)[C@H](C)[C@@H](O[C@@H]2O[C@H](C)C[C@H](N(C)C)[C@H]2O)[C@@H](CC=O)C[C@@H](C)C(=O)C=C[C@]2(C)O[C@H]2[C@@H]1C	x	x	-32.9%	x	x	5.6%
CSc1nc2sc3c(c2c(=O)n1-c1ccccc1C)CCCC3	-10.5%	u	x	i	-6.0%	x
CN=CC1=C(O)c2ccccc2C1=O	5.2%	18.3%	14.7%	i	3.4%	-5.7%
SMILES	ATXN2 expr inh	TGFb SMAD3 inh	RORg inh	ATXN viability	HepG2 viability	VP16 counter
CC(=O)c1cccc(NC(=O)c2ccc(-c3ccccc3[N+](=O)[O-])o2)c1	31.6%	2.8%	u	u	-12.8%	7.08µM*
CCOC(=O)N1CCN(C(=O)c2ccc3c(=O)n(-c4cc(OC)ccc4OC)c(=S)[nH]c3c2)CC1	18.1%[11.3 µM]	3.5%	4.0%	i	-0.2%	1.3%
O=C(CN1C(=O)CSc2ccc(S(=O)(=O)N3CCCC3)cc21)NCc1ccc(F)cc1Cl	3.2%	-1.5%	x	i	-8.6%	x
COc1cc(N2C(=O)C=CC2=O)c(OC)cc1Cl	u	11.2µM*	5.62µM*	20µM*	-91.2%	4.47µM*
Cn1c(=O)c([N+](=O)[O-])c(-n2cnc3ccccc32)c2ccccc21	u	12.6µM*	-24.2%	u	-45.1%	-8.2%
Cc1ccc(S(=O)(=O)N(CC(=O)Nc2ccc3c(c2)OCO3)c2ccc(C)c(Cl)c2)cc1	-0.8%	u	x	i	-30.6%	x
Cc1ccn2c(=O)cc(COc3ccc(NC(=O)COc4ccc(Cl)cc4)cc3)nc2c1	x	6.2%	x	x	1.6%	x
Cc1ccc2c(CN3CCCCC3)cc(=O)oc2c1C	22.3%	-7.5%	-1.5%	i	-28.2%	8.3%
COc1ccc(-c2cc(-c3ccc(OC)cc3)[nH]n2)cc1	35.7%	-13.5%	1.26µM*	i	-10.4%	2µM*
CN(C)CCCN(C(=O)c1ccc(S(=O)(=O)N(C)C)cc1)c1nc2cc3c(cc2s1)OCO3	-30.5%	3.4%	4.5%	i	-9.6%	-2.7%
C=C1CC2COC(=O)C2(Cc2ccc3ccccc3c2)C1 (configuration not stated)	x	x	-5.6%	x	x	-10.5%
O=c1cc(-c2ccccc2)n2c(SCc3ccc(F)cc3)nnc2[nH]1	x	-9.3%	x	x	0.8%	x
Cc1cc(C)nc(SCC(=O)NN)n1	5.5%	1.1%	8.91µM*	i	0.6%	-9.3%
CCOC(=O)c1cc(-c2ccccc2)n(CCCC(=O)Nc2ccccc2C)c1C	x	-19.6%	x	x	-22.5%	x
Cc1nn(-c2ccccc2)c(Cl)c1C(=O)N1CCN(c2ncnc3c2cnn3-c2ccccc2)CC1	17.8µM*	u	-28.6%	x	-10.9%	u
Cn1c(N)c(C(=O)COC(=O)c2ccc([N+](=O)[O-])o2)c(=O)n(C)c1=O	-16.6%	12.6µM*	0.7%	i	-42.9%	u
COc1ccc(-c2ccc(N(C)C)cc2)cc1C1C2C=CCC(C)C2C(=O)N1Cc1ccccc1 (configuration not stated)	x	-2.4%	-0.2%	x	11.1%	13.0%
CCCCNC(=O)CNC(=S)N(Cc1ccccc1F)C1CCCCC1	-0.1%	11.5%	12.6µM*	i	-15.0%	-15.4%
Cc1cccc(NC(=O)C2CCCN(S(=O)(=O)c3c(C)n[nH]c3C)C2)c1 (configuration not stated)	-6.3%	-2.7%	x	i	-0.9%	x
CCOC(=O)N1CCN(/[N+]([O-])=N/Oc2ccc([N+](=O)[O-])cc2[N+](=O)[O-])CC1	x	u	8.91µM*	x	-18.8%	7.08µM*!
CCCCS(=O)(=O)N[C@@H](Cc1ccc(OCCCCC2CCNCC2)cc1)C(=O)O	2.1%	x	x	i	x	x
Cc1ccc2nc(-c3ccco3)c(CC(C)(C)C)n2c1	u	u	x	20µM*	-29.5%	x
COCC(=O)Oc1cc(-c2ccc(C)cc2C)c(OC(=O)COC)c(-c2ccc(C)cc2C)c1	x	u	x	i	7.08µM*	x
